Source: PubChem BioAssay (National Center for Advancing Translational Sciences (NCATS))
NS1 function inh: influenza NS1 inhibition; 270,000 tested, 0.4% active; Potency, µM (titrated, usually from 46.1 µM), without a hit: at the highest dose activity, positive = more growth; AID 2326; calls by dose curve; further: actives are rising curves; nearly all actives have a fitted effect of over 50% in size
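A cell-based growth assay was used: compounds that relieve NS1-induced slow growth of budding yeast raise OD600. Assay medium was yeast nitrogen base with ammonium sulphate and -URA supplement, pH 6.0, with 2% galactose.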
Pf growth 48h: inhibits P. falciparum growth in the first generation, 48 h; P. falciparum luciferase growth in erythrocytes, 48 h; Potency, µM (doses to about 28.7 µM), without a hit: at the highest dose activity change, negative = inhibition, hits mostly inhibitors; 310,000 tested, 5.9% active; AID 504832; further: on the % scale 0 is the no-effect control and ±100 the full control effect
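Luciferase-expressing P. falciparum in infected erythrocytes (2% hematocrit, 0.1% parasitemia final) in RPMI 1640/0.5% Albumax were exposed to compound for 48 hours at 37 C, 5% CO2; growth read as luminescence.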
AMA1 RON2 block: disrupts binding of P. falciparum AMA1 to RON2; AlphaScreen AMA1-biotinylated RON2 peptide binding; Potency, µM (series often up to 58.2 µM), inactives show at the highest dose activity change, negative = inhibition, usual class: inhibitors; 360,000 tested, 0.2% active; AID 720542;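 further: 0% = vehicle wells and -100% = peptide control; nearly all actives have a fitted effect of over 45% in size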
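AMA1 (3D7) with his tag at 25 nM final met compounds first, then biotinylated RON2 peptide at 25 nM; detection used donor plus acceptor beads, 10 µg/mL apiece, read by AlphaScreen after 30 min at room temperature.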
Pf growth 96h: P. falciparum growth inhibition at 96 hours | P. falciparum luciferase reporter growth, 96 h | AID 504834 | Potency, µM (titrated, usually from 28.7 µM), without a hit: top-dose activity change, negative = inhibition, actives largely listed as inhibitors | 320,000 tested, 6.9% active; further: on the % scale 0 is the no-effect control and ±100 the full control effect
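Readout is luminescence from an integrated firefly luciferase in P. falciparum. Red cells, 2% hematocrit and 0.05% parasitemia final, were cultured with compound through two parasite generations (96 hours) at 37 C, 5% CO2.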
HCV inh: inhibitors of hepatitis C virus infection | Huh7.5.1 HCVcc-Cre infection, luciferase reporter, 44 h | Potency, µM (top dose mostly 41.8 µM), without a hit: top-dose activity change, negative = inhibition, most hits filed as inhibitors | 340,000 tested, 3.4% active; further: on the % scale 0 is the no-effect control and ±100 the full control effect
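Reporter virus HCVcc-Cre (~0.5 moi) infects cells exposed to compound; seeding density 1,000 cells/well with 4 h settling beforehand. Luminescence, 15 sec read, taken 44 h post-infection following a 15 min RT substrate incubation.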
SARS PLpro yeast: SARS-CoV PLP inhibition in yeast. AID 485353. S. cerevisiae expressing SARS-CoV PLpro, growth rescue. 330,000 tested, 0.19% active. Potency, µM (highest dose often 32.9 µM), inactives show at the highest dose activity, positive = growth rescue, hits mostly activators; calls by dose curve; further: 0% is about no effect; nearly all actives have a fitted effect of over 55% in size
* hit, by the source's call; ? = inconclusive; / = no result given; [ ] = dose if it differs, or a comment. This is a sample that favours compounds with a hit; in the whole collection about 12% have one here. Unless noted, the call rests on the fitted dose curve; in most records, active means well fitted curve in the direction sought with a large enough effect; inconclusive means small, poorly fitted or top-dose-only effect, or another doubt; inactive means no such curve, though single readings can be large; an effect the other way counts as inactive or inconclusive. Potency means the concentration at half of the fitted maximal effect.

SMILES	NS1 function inh	Pf growth 48h	AMA1 RON2 block	Pf growth 96h	HCV inh	SARS PLpro yeast
COc1cc(OC)cc(-c2oc(=O)c3cc(OC)c(OC)cc3c2/C=C/c2ccc(F)cc2)c1	/	0.0%	0.0%	?	12.6%	-2.1%
CC1(C)COC(c2ccc(F)c([N+](=O)[O-])c2)=N1	9.3%	6.0%	13.1%	?	?	18.5%
COc1ccc(OC)c(/C=C/C(=O)N2CCN(S(=O)(=O)c3ccc(C)cc3C)CC2)c1	/	11.7µM*	23.7%[11.6 µM]	13.1µM*	?	7.1%
Clc1cccc2c3c([nH]c12)CCNC3	-2.1%	12.6%	-4.6%	0.586µM*	?	6.1%
O=C1N(c2ccccc2C(F)(F)F)O[C@@]1(c1ccccc1)C1CCCC1	/	0.738µM*	39.7%	0.828µM*	-17.5%	-14.7%
COc1ccc(C(=O)CSc2nnc(-c3ccc(C)cc3)o2)cc1	3.3%	41.4%	8.7%	-0.4%	16.4%	-5.9%
COc1ccc(NC(=S)N2CCCN(Cc3cc(C)ccc3C)C2)cc1	/	10.4µM*	24.6%	?	-29.5%	3.0%
O=C(NCC1CCCO1)C(=O)N/N=C/c1ccc(O)c(Cl)c1 (configuration not stated)	2.4%	-2.1%	8.7%	4.15µM*	18.9%	-0.8%
COc1ccc(N(C)S(=O)(=O)c2cccc(C(=O)NCc3ccc4c(c3)OCO4)c2)cc1	/	-45.1%	1.3%	-22.3%	?	-3.0%
Brc1cccc(-c2nc3cccnc3nc2-c2cccc(Br)c2)c1	8.8%	0.0%	-0.8%	?	12.6%	3.5%
COC(=O)CNC(c1ccccc1)c1cc(Br)ccc1NC(=O)OCc1ccccc1 (configuration not stated)	5.2%	?	-12.3%	?	?	-7.9%
COc1ccc(CC(=O)Nc2cc(F)ccc2F)cc1S(=O)(=O)N1CCOCC1	/	/	-1.7%	/	/	/
Cc1csc(NC(=O)C2CCCN(S(=O)(=O)c3cnc[nH]3)C2)n1 (configuration not stated)	?	/	-6.5%	11.7µM*	-6.7%	0.7%
O=C(CN1CCN(C(=O)C2CCCO2)CC1)Nc1ccc(Cl)cc1 (configuration not stated)	9.6%	28.9%	6.8%	-16.3%	/	/
CCCOc1ccc(N2C(=O)CC(SCCN)C2=O)cc1 (configuration not stated)	-46.1%	216.0%	3.55µM*	?	6.6%	-27.9%
O=C(CN1C(=O)CSc2ccc(S(=O)(=O)N3CCCCC3)cc21)NCc1ccccc1	22.2%	-15.1%	10.7%	4.15µM*	-9.6%	-1.2%
COc1ccc(NC(=O)CN(C)C(=O)c2cccc(S(=O)(=O)N3CCN(c4ccc(F)cc4)CC3)c2)cc1	/	/	2.6%	/	12.6µM*	/
NC(=O)C1(Nc2ccc(Cl)cc2)CCCC1	/	/	38.7%	/	4.2%	/
c1ccc(-c2cn(-c3ccccc3)c3[n+]2CCS3)cc1	/	?	-1.3%	?	?	-0.3%
CCOc1ccccc1N(CC(=O)Nc1ccccc1)S(=O)(=O)c1ccccc1	-2.0%	?	0.1%	11.7µM*	-20.9%	8.4%
CCOC(=O)C1(CCOc2ccccc2)CCN(Cc2ccc(OC)c(O)c2)CC1	13.9%	?	-1.6%	-24.0%	?	/
CC(=O)N1c2ccc(S(=O)(=O)NCC3CCC(C(=O)Nc4cc(C)ccn4)CC3)cc2CC1C (configuration not stated)	-23.8%	?	-6.0%	?	?	7.5%
COc1ccc(C(=O)Nc2ccc(N3CCN(C(=O)c4ccccc4C)CC3)cc2)cc1	12.3%	?	-2.1%	?	11.2µM*	-1.4%
COC/C=C/C1=CC2=CC(=O)C(C)(OC(=O)c3cnc4ccccc4n3)C(=O)C2=CN1CCN1CCOCC1 (configuration not stated)	-1.1%	?	-11.1%	9.28µM*	-0.9%	-1.5%
CC(C)Cn1c(N)c(C(=O)COC(=O)/C=C/c2ccccc2)c(=O)n(C)c1=O	/	?	-13.0%	10.4µM*	7.08µM*	2.8%
SMILES	NS1 function inh	Pf growth 48h	AMA1 RON2 block	Pf growth 96h	HCV inh	SARS PLpro yeast
C=CCn1c(=O)c(C(=O)NCc2ccccc2)c(O)c2ccccc21	-35.2%	12.6%	184.1%	-12.9%	?	?
O=C1CCCc2cc(S(=O)(=O)N3CCC(C(=O)NCc4ccccc4)CC3)ccc2N1	-7.3%	?	4.8%	19.1%	3.7%	-0.8%
O=S1(=O)c2ccc(Br)cc2N2CCC[C@@H]2CN1Cc1ccccc1	/	/	-4.9%	/	?	-17.9%
CCOc1ccc(C(CC(=O)O)NC(=O)Cc2ccc(Cl)cc2)cc1 (configuration not stated)	0.3%	5.5%	3.4%	3.29µM*	-3.6%	0.3%
COc1ccccc1CNC(=O)c1cc(-c2ccccc2C)n(CC2CC(c3cccc([N+](=O)[O-])c3)=NO2)n1 (configuration not stated)	/	5.22µM*	6.9%	?	?	5.3%
C=CCn1c(SCC(=O)NC2CCCC2)nnc1-c1ccncc1	-3.4%	3.8%	2.5%	?	9.7%	-3.8%
CC(Sc1ccc(S(=O)(=O)N2CCN(C)CC2)cn1)C(=O)Nc1cccc(Cl)c1Cl (configuration not stated)	/	/	-18.7%	/	?	/
CN(Cc1nc(Cc2cccc(F)c2)no1)CC1CCOCC1	-2.9%	2.0%	3.3%	14.7µM*	10.1%	-1.1%
Oc1ccc(N2CCN(c3nc(-c4cccs4)nc4ccccc34)CC2)cc1	8.1%	?	?	?	?	-5.7%
CC(C)c1cccc(C2=CC(=O)C[C@H](c3ccc(F)cc3)C2)c1	/	1.65µM*	24.7%	2.33µM*	-21.0%	-0.2%
CC(=O)[C@]1(O)Cc2c(O)c3c(c(O)c2[C@@H](O[C@H]2C[C@H](N)[C@H](O)[C@H](C)O2)C1)C(=O)c1ccccc1C3=O	-38.2%	3.79µM*	-2.4%	2.69µM*	11.2µM*	/
CN(Cc1cc(C(C)(C)C)cc(Br)c1O)Cc1cc(C(C)(C)C)cc(Br)c1O	-15.3%	/	/	/	/	/
O=S(=O)(O)c1cc(O)c2c(O)c(N=Nc3cc(Cl)ccc3O)c(S(=O)(=O)O)cc2c1	-4.0%	-6.2%	-27.1%	2.3%	-21.2%	-0.4%
COCCN(C(=O)COC(=O)c1c(NC(C)=O)sc(C)c1C)c1c(N)n(Cc2ccccc2)c(=O)[nH]c1=O	/	?	5.3%	10.4µM*	?	-3.9%
Cc1ccc(S(=O)(=O)NCC(=O)OCC(=O)NCc2ccc(F)cc2)cc1	/	-24.5%	9.9%	-35.7%[5.75 µM]	-7.8%	0.2%
Cc1cc(NC(=O)C(C)SCC(=O)N(Cc2ccccc2)c2ccccc2)no1 (configuration not stated)	/	?	-5.5%	-13.7%	14.6%	-4.6%
CCCCn1c(N)c(N(CC(C)C)C(=O)CSCC(=O)Nc2ccc(C)cc2)c(=O)[nH]c1=O	/	?	-5.1%[11.6 µM]	?	23.4%	-2.2%
C(/C=C\c1ccccc1)=Nc1ccc2c(c1)Cc1ccccc1-2	-0.7%	/	/	/	/	/
